Laboratory results published in PubChem BioAssay (Tox21).
Results filed as inconclusive are left out. Activity calls are given as the source filed them. Calls follow the shape of the dose curve; as a rule, active = well fitted cell-killing curve with a large enough effect in the repeat runs; inconclusive = weak or mixed curves, or effect the other way; inactive = no such curve, though single readings can be large or run the other way.

assay: qHTS assay to identify small molecule antagonists of the glucocorticoid receptor (GR) signaling pathway - cell viability counter screen (AID 720693); conditions: GR-bla HeLa viability, CellTiter-Glo luminescence, 18 h, with 5 nM dexamethasone present; series mostly up to 58.5 µM; also: nearly all actives have a fitted effect of over 55% in size
Text: National Center for Advancing Translational Sciences [NCATS]
NIH Chemical Genomics Center [NCGC]
U.S. Environmental Protection Agency [EPA]
National Institutes of Environmental Health Sciences [NIEHS]
National Toxicology Program [NTP]
U.S. Food and Drug Administration [FDA]
The Glucocorticoid receptor (GR) is one of the members of the nuclear receptor family of ligand-dependent transcription factors. GR plays a critical role in carbohydrate, protein and lipid metabolisms and programmed cell death. CellSensor GR-bla HeLa cell line (Invitrogen) contains a beta-lactamase reporter gene under the control of the glucocorticoid response element stably integrated into HeLa cells, a cervical cancer cell line that expresses glucocorticoid receptor. The activation of the reporter gene under culture conditions can be detected by fluorescence intensity. This cell line has been used to screen the Tox21 10K compound library and to identify the compounds that inhibit the GR signaling. The cytotoxicity of the Tox21 compound library against the GR-bla HeLa cell line was tested in parallel by measuring the cell viability using CellTiter-Glo assay in the same wells.
Tox21 Assay Protocol Summary:
The GR-bla HeLa cells were dispensed at 1500 cells/5 ul/well in 1536-well black wall/clear bottom plates using a Multidrop Combi (ThermoFisher Scientific, Waltham, MA) dispenser. After the assay plates were incubated at a 37 C/5% CO2 incubator for 4 hours, 23 nL of compounds dissolved in DMSO, positive controls or DMSO only was transferred to the assay plate by a pintool station (Kalypsys, San Diego, CA), followed by addition of 1 uL of dexamethasone (5 nM, final concentration in the well). The plates were incubated at 37 C for 18 hours. After 1 uL of LiveBLAzerTM B/G FRET substrate was added using a Flying Reagent Dispenser (Aurora Discovery, San Diego, CA), the plates were incubated at room temperature (RT) for 2 hours, and fluorescence intensity was measured by an Envision plate reader (PerkinElmer, Shelton, CT). After measurement of bla assay, 3 ul CellTiter-Glo (Promega, Madison, WI) was added to measure the cytotoxicity and the plates were then incubated at RT for 30 min. The luminescence was measured using a ViewLux (Perkin Elmer) plate reader.

Compound	outcome
CCCSc1ccc2nc(NC(=O)OC)[nH]c2c1	inactive
CC(O)COCC(C)O (stereo not given)	inactive
O=S(=O)(O)c1ccc2ccccc2c1	inactive
O=C(O)CC(C(=O)O)C(CC(=O)O)C(=O)O (stereo not given)	inactive
CC(C)CC(=O)CC(C)C	inactive
CCN(CC)CCCC(C)Nc1ccnc2cc(Cl)ccc12 (stereo not given)	inactive
O=P(OC(CCl)CCl)(OC(CCl)CCl)OC(CCl)CCl	inactive
CCCCC(CC)CO (stereo not given)	inactive
CCCCC(CC)COC(=O)C(C#N)=C(c1ccccc1)c1ccccc1 (stereo not given)	inactive
CN(C)CCC(c1ccccc1)c1ccccn1 (stereo not given)	inactive
C[C@H]1C[C@H]2[C@@H]3CCC4=CC(=O)C=C[C@]4(C)[C@@]3(F)[C@@H](O)C[C@]2(C)[C@@]1(O)C(=O)CO	inactive
COc1ccc(Nc2ccccc2)c(C)c1	inactive
Cc1cccnc1	inactive
COc1ccc(NC(C)=O)cc1N	inactive
C=C(C)C(=O)OCCOCCOCCOC(=O)C(=C)C	inactive
C=CCNC(N)=S	inactive
C=C(C)C(=O)Nc1ccc(Cl)c(Cl)c1	inactive
O=C(O)CCCCCCCCCCC(=O)O	inactive
CC(=O)CC(=O)Nc1ccccc1	inactive
Nc1cc([N+](=O)[O-])ccc1O	inactive

Compound	outcome
O=c1[nH]nnc2ccccc12	inactive
OCCOCCN1CCN(C2=Nc3ccccc3Sc3ccccc32)CC1	inactive
Cc1ccc(N(C)C)cc1	inactive
O=C(O)[C@H](O)[C@@H](O)[C@H](O)[C@H](O)CO	inactive
Cc1ccc(S(N)(=O)=O)cc1	inactive
NNc1nncc2ccccc12	inactive
CCCCN(CCCC)CCCC	inactive
O=C(O)c1cc(O)c(O)c(O)c1	inactive
CC1=C(C)S(=O)(=O)CCS1(=O)=O	inactive
CC(=O)CC(=O)Nc1ccccc1C	inactive
CCCC(C)=O	inactive
COc1cc(Cc2cnc(N)nc2N)cc(OC)c1OC	inactive
CCCCC(CC)COC(=O)CS (stereo not given)	inactive
O=[N+]([O-])c1ccc(/C=C/c2ccc([N+](=O)[O-])cc2S(=O)(=O)O)c(S(=O)(=O)O)c1	inactive
CN(C)CCC(c1ccc(Cl)cc1)c1ccccn1 (stereo not given)	inactive
CC(=O)c1ccccc1	inactive
OCCOCCOCCO	inactive
CCc1ccc(CCOc2ccc(CC3SC(=O)NC3=O)cc2)nc1 (stereo not given)	inactive
C=C(C)C(=O)O[C@H]1C[C@@H]2CC[C@@]1(C)C2(C)C	inactive
C#CCN(C)Cc1ccccc1	inactive
